MCF10A rerep – DNA re-replication induction in MCF 10a cells; MCF 10A DNA re-replication, Hoechst nuclear intensity, 48 h; Potency, µM (series often up to 46.1 µM), inactives show top-dose activity, positive = re-replication, usual class: activators; 350,000 compounds, 2.9% hits; note: % of control where 0% means no effect; nearly all actives have a fitted effect of over 50% in size
RORg inh – ROR gamma (mouse) transcription inhibition; P51450; Drosophila S2 Gal4-RORgamma UAS-luciferase reporter, 20 h; Potency, µM (top dose mostly 53.6 µM), without a hit: top-dose activity change, negative = inhibition, hits mostly inhibitors; 310,000 compounds, 5.4% hits; AID 2551; note: % is set by controls: 0 for no effect and ±100 for the full control effect; nearly all actives have a fitted effect of over 60% in size
Target sequence (P51450 whole entry, looked up, the tested form may be a part): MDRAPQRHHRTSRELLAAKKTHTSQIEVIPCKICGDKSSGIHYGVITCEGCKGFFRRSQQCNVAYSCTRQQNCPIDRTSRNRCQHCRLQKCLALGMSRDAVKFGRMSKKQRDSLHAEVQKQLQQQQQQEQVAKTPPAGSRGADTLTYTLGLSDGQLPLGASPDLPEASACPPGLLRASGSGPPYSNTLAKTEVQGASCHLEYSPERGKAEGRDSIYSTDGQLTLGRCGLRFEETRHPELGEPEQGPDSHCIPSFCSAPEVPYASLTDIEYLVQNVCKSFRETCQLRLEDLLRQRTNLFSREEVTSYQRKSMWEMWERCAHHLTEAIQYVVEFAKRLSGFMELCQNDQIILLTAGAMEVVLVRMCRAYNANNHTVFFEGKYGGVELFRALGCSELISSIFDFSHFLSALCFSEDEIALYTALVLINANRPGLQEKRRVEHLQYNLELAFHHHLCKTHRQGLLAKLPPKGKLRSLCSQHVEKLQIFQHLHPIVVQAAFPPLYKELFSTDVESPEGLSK
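Stable Schneider cell line, Gal4 DNA-binding domain fused to ROR gamma, UAS-luciferase. Cmpd 1 hr RT → CuSO4 700 uM final → 20 hr RT → luciferase reagent 10 min → luminescence.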
KB-V1 cytotox – KB-V1 MDR subline cytotoxicity; Potency, µM (top dose mostly 46.1 µM), hits mostly cytotoxic; 400,000 compounds, 3.4% hits; KB-V1 MDR cells viability, CellTiter-Glo, 72 h; note: % is set by controls: 0 for no effect and ±100 for the full control effect; nearly all actives have a fitted effect of over 60% in size
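Cytotoxicity toward P-gp-expressing KB-V1 cells was determined as loss of CellTiter-Glo luminescence after 72 h at 37 degrees C. Compounds were tested in quantitative HTS format across a concentration range, with curves fitted to normalized data.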
VP16 counter – inhibits Gal4-VP16 luciferase reporter, ROR gamma counter-screen | Drosophila S2 Gal4-VP16 UAS-luciferase, luminescence, 20 h | 310,000 compounds, 3.5% hits | Potency, µM (top dose mostly 53.6 µM), inactives show top-dose activity, negative = inhibition, actives largely listed as inhibitors | AID 2546;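 note: Gal4-VP16 expression switched on by copper sulfate through the metallothionein promoter; % is set by controls: 0 for no effect and ±100 for the full control effect; nearly all actives have a fitted effect of over 50% in size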
SW480 rerep – induces DNA re-replication in SW480 colon adenocarcinoma cells; SW480 DNA re-replication, Hoechst DNA content imaging, 48 h; Potency, µM (highest dose often 46.1 µM), inactives show at the highest dose re-replication activation, most hits filed as activators; 340,000 compounds, 1.8% hits; AID 624297; note: % of control where 0% means no effect; nearly all actives have a fitted effect of over 55% in size
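Image-based read-out: total Hoechst fluorescence of nuclei (405 nm excitation, 500-530 nm emission), with hits raising the fraction of high-intensity nuclei. SW480 colon cells incubated 48 hr with compounds at 37 C.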
KB-3-1 cytotox – kills parental KB-3-1 adenocarcinoma cells; 400,000 compounds, 1.4% hits; Potency, µM (series often up to 46.1 µM), hits mostly cytotoxic; KB-3-1 viability, CellTiter-Glo ATP luminescence, 72 h; note: % is set by controls: 0 for no effect and ±100 for the full control effect; nearly all actives have a fitted effect of over 60% in size
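Cytotoxicity in the drug-sensitive parental line KB-3-1 was scored as loss of CellTiter-Glo luminescence following 72 h incubation with compound. Values come from curve fitting of normalized concentration-response data.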
* marks the source's active call; other numbers are inactive results; i = inactive; u = inconclusive; x = not tested or not shown; [ ] = remark or other dose. In the library only some 10% were active in any assay of this set; here they are far more common. Calls come from the whole dose curve; as a rule, active = well fitted curve in the direction sought with a large enough effect; inconclusive = small, poorly fitted or top-dose-only effect, or another doubt; inactive = no such curve, though single readings can be large; an effect the other way counts as inactive or inconclusive. Potency is the fitted concentration of half-maximal effect.

SMILES	MCF10A rerep	RORg inh	KB-V1 cytotox	VP16 counter	SW480 rerep	KB-3-1 cytotox
Cc1ccc2c(C)ccnc2c1	x	x	i	x	x	i
O=C1CCN(C(=O)c2cccs2)c2ccccc21	-39.3%	-11.5%	i	3.3%	-2.1%	i
Cn1c(=N)n(CC(=O)C(C)(C)C)c2ccccc21	u	11.2µM*	i	u	10.8%	i
O=C(/C=C/c1ccc(C(F)(F)F)cc1)OC(C(=O)NC1CC1)c1ccccc1 (stereo not given)	x	x	i	x	x	i
O=c1[nH]c(O)c(/C=C2\C=Nc3ccccc32)[nH]1	-10.2%	30.9%	i	-7.1%	-9.9%	i
CC(=O)c1ccc(N2CCN(C(=S)Nc3cccc(F)c3)CC2)cc1	1.1%	14.1µM*	i	-14.9%	-2.2%	i
C[C@@H]1CCCCO[C@H](CN(C)C(=O)C2CCCCC2)[C@@H](C)CN([C@H](C)CO)C(=O)c2cc(N(C)C)ccc2O1	x	x	i	x	x	i
CC(=O)OCC1=C[C@H]2[C@@H]3C(C)(C)[C@]3(OC(C)=O)C[C@@H](C)[C@]2(O)[C@@H]2C=C(C)C(=O)[C@@]2(O)C1	x	13.5%	x	-3.3%	x	x
COC(=O)[C@@H]1OC(c2ccccc2)O[C@H]1C(=O)OC	x	2.8%	x	-1.4%	x	x
Cc1nc2cc(NS(=O)(=O)c3c(C)c(C)cc(C)c3C)ccc2s1	21.1%	u	11.2µM*	11.2µM*	-1.2%[9.22 µM]	12.6µM*
Cc1cccc2cc(C#N)c(NCCCNS(=O)(=O)c3ccc(Cl)cc3)nc12	u	14.1%	9.2µM*	u	16.4µM*	u
COc1ccc2oc(-c3ccc(O)cc3)cc(=O)c2c1	x	25.1µM*	x	25.1µM*	x	x
COc1ccc(S(=O)(=O)N2CCOC2CNC(=O)C(=O)NCc2ccccc2OC)cc1 (stereo not given)	-15.4%	12.1%	x	-2.0%	20.4%	x
CCOc1ccc(C(=O)N2CCc3cc(OC)c(OC)cc3C2COc2ccc3c(C)cc(=O)oc3c2)cc1OCC (stereo not given)	x	x	i	x	x	i
COc1ccc(-c2cc(C(=O)Nc3c(C)nn(Cc4ccc(Cl)cc4)c3C)no2)cc1	16.4µM*	-0.3%	u	-15.1%	u	i
COc1ccc(-c2nn3c(-c4cc(-c5ccccc5)n[nH]4)nnc3s2)cc1OC	x	x	i	x	x	i
CCOC(=O)c1noc2nc(C)n(CC(=O)NC(C)CC)c(=O)c12 (stereo not given)	x	x	i	x	x	u
COc1ccc(-c2nc3ccccc3o2)cc1NC(=O)COc1ccc(C)c(C)c1	x	x	u	x	x	5.8µM*
COc1ccc(-c2cnc3c(NC=O)cc(-c4cccc(NS(C)(=O)=O)c4)cn23)cc1OC	x	x	i	x	x	u
CC(C)(C)c1nnc(NS(=O)(=O)c2cc(Cl)ccc2Cl)s1	u	7.8%	i	2.2%	18.8%	i
Cc1cc2nc(C3CCCN(C(=S)Nc4ccccc4C)C3)[nH]c2cc1C (stereo not given)	6.4%	20µM*	u	-15.1%	5.1%	u
CCc1cccc2sc(N3CCN(C(=O)c4ccc([N+](=O)[O-])o4)CC3)nc12	3.66µM*	x	u	x	u	u
Oc1c(Cl)cc(Cl)cc1/C=C/c1ccc2cccc(O)c2n1	6.51µM*	2.51µM*	u	7.08µM*	11.6µM*	u
CCCCCc1c(C)nc(N2CCc3ccccc3C2)[nH]c1=O	4.6%	8.0%	i	-3.1%	-7.3%	i
CCN(CC)S(=O)(=O)c1cccc(NC(=O)CNc2cccc(S(=O)(=O)N3CCOCC3)c2)c1	15.1%	x	20.6µM*	x	5.6%	1.3µM*
SMILES	MCF10A rerep	RORg inh	KB-V1 cytotox	VP16 counter	SW480 rerep	KB-3-1 cytotox
CCOC(=O)c1c(CN2CCNCC2)nc2ccc(Cl)cc2c1-c1ccccc1	u	x	23.1µM*	x	u	u
O=C(O)C1CC(CCCP(=O)(O)O)CCN1 (stereo not given)	x	7.9%	x	14.1%	x	x
COc1ccc(C2CC(c3ccccc3F)=NN2c2ccc(S(N)(=O)=O)cc2)cc1 (stereo not given)	2.06µM*	x	i	x	0.92µM*	i
Clc1ncccc1-c1nc2ccccc2s1	-3.2%	1.8%	u	6.4%	1.8%	i
CCOC(=O)C1=NN(C(=O)c2cccc(Br)c2)C(O)(C(C)(C)C)C1 (stereo not given)	x	14.1µM*	x	u	x	x
COc1cccc(C(=O)Nc2c(C(=O)c3ccc(F)cc3)oc3ccccc23)c1	x	x	i	x	x	i
C=CCn1c(NC(=O)c2ccco2)nc2ccccc21	0.9%	3.98µM*	i	3.55µM*	-2.6%	i
C/C(=N\NC(=O)C(c1ccccc1)c1ccccc1)c1ccc(O)cc1	-0.4%	19.6%	i	0.0%	2.9%	i
O=C(N/N=C/c1ccc(Cl)c([N+](=O)[O-])c1)C1CC1	8.7%	26.7%	i	u	-7.7%	i
O=c1cc(-c2cccc(-c3ccc(C(F)(F)F)cc3)c2)c2cc3c(cc2o1)OCO3	x	-16.9%	x	-5.6%	x	x
CCn1cc(C(=O)Nc2ccc(C(C)C)cc2)c2cc(OC)c(OC)cc2c1=O	x	x	u	x	x	i
O=C(COC(=O)CCN1C(=O)/C(=C\C=C\c2ccccc2)SC1=S)Nc1ccc(Br)cc1	26.0%	-39.7%	i	u	25.2%	i
CCOC(=O)C1=NN(C(=O)c2ccccc2)C(O)(c2ccc(C)cc2)C1 (stereo not given)	6.7%	10µM*	i	28.2µM*	-2.3%	i
Cc1ccc(-c2nnc(N3CCN(C(=O)COc4ccccc4)CC3)c3ccccc23)cc1	u	5.3%	2.59µM*	-3.9%	15.2%	18.4µM*
Cc1c(-c2ccc(Cl)cc2)c(=O)oc2c(CN3CCN(CCO)CC3)c(O)ccc12	x	x	i	x	x	i
O=C(O)Cc1coc2ccc3ccccc3c12	-27.7%	10.8%	i	-7.2%	0.2%	i
N#C/C(=C(/O)c1ccc2c(c1)OCO2)c1nc2cc(C(F)(F)F)ccc2s1	9.8%	-15.9%[1.91 µM]	u	u	u	14.6µM*
COc1ccc(CNC(=S)Nc2ccc(OC)cc2)cc1	5.9%	10µM*	i	u	1.8%	i
Cc1ccc(-c2csc(=Nc3cccnc3)n2CCCn2ccnc2)cc1C	u	u	7.31µM*	u	-1.1%	16.4µM*
O=C(CCS(=O)(=O)c1ccccc1)Nc1nc(-c2cccs2)cs1	u	u	23.1µM*	19.4%	u	i
CCCCn1c(-c2ccc(F)c(F)c2)nc2cc3[nH]c(=O)c(C(C)C)nc3cc21	23.1µM*	16.2%	i	-1.6%	0.1%	i
Cc1cccc(C(=O)Nc2ccnc(-c3ccncc3)n2)c1	2.8%	-8.8%	u	-12.4%	37.4%	i
CCOC(=O)N1CCc2c(sc3c2C(=O)NC(c2ccccc2)N3)C1 (stereo not given)	u	31.2%	i	-11.6%	9.2µM*	u
COc1cccc(C2NC(=O)NC(C)=C2C(=O)Nc2ccc(C)cc2)c1 (stereo not given)	1.1%	2.3%	i	-8.2%	-2.4%	i
